The full list was thinned out, with hits kept by preference.
Tgondii IFNg: T. gondii growth inhibition under IFN-gamma. AID 1259416. activity change, negative = inhibition, % (no concentration beside the values). Toxoplasma gondii growth in IFN-gamma-treated host cells; active compounds read low. actives 3.8% (n = 69,000); in the data active means activity change below about -70%, passing the limit was not always enough;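 further: host cells are HeLa cells infected with Toxoplasma gondii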
* hit, by the source's call; i = inactive; ! = a repeat was not active.

SMILES | Tgondii IFNg
Cc1cccc(-c2nc(C)c(CCNS(=O)(=O)c3ccc(-c4ccccc4)cc3)s2)c1 | -83.9*
CCN1C(=O)CCc2cc(NS(=O)(=O)c3ccc(C(F)(F)F)cc3)ccc21 | -102.9*
O=C(NCCN1C(=O)CSC1=O)c1ccc(Oc2ncccn2)cc1 | 28.7
CN(C)C(=O)c1ccc2ncnc(N3CCCC3)c2c1 | 6.7
COc1cccc(CCN2C[C@@H]3CCN(C(=O)c4cnccn4)CC[C@H]3S2(=O)=O)c1 | -36.9
CCOc1ccc(-c2nc(Cn3nnc(C(=O)Nc4cc(C)cc(C)c4)c3C)c(C)o2)cc1 | -53.0
CCCNC(=O)c1cc(-c2cnc(NCc3ccccc3)nc2)cn1C | -82.5*
O=C(CCCN1C(=O)c2cccc3cccc(c23)C1=O)OCc1ccc2c(c1)OCO2 | -1.4
O=C(O)C1CN(C(=O)Cc2ccc(F)cc2)C1 | 5.9
CN(Cc1n[nH]c2c1CCCCC2)C(=O)c1cc(-c2cccn2C)n[nH]1 | -63.4
CN(C)CCN1C(=O)c2cccc3cc(NC(N)=O)cc(c23)C1=O | -31.8
Cn1cnc(S(=O)(=O)N2CCCN(C(=O)OC(C)(C)C)CC2)c1 | 2.9
Cc1nc(-c2cccc(F)c2)sc1CCNS(=O)(=O)c1ccccc1F | 46.7
CCOCCCNC(=O)c1nc(Nc2ccc(C)cc2)c2ccccc2n1 | -54.7
CCOc1cccc(C2c3[nH]c4ccccc4c3CCN2C(=O)c2cc3ccccc3[nH]2)c1 (stereo not given) | i
CCOc1ccc2nc(SCC(=O)c3ccc(F)cc3)sc2c1 | -79.2*
COc1ccc(-c2nc(Nc3ccc(C)cc3)c3ccccc3n2)cc1 | -43.2
O=C(Nc1ccc2c(c1)CN(Cc1ccccc1)C2)c1nc2ncccn2n1 | -77.5*
CN(C)CCCN(Cc1ccccn1)Cc1c(-c2ccc(F)cc2)nc2ncccn12 | 28.4
NC(=O)C1(N2CCCCC2)CCN(c2ncc(S(=O)(=O)c3ccccc3)c(N)n2)CC1 | 68.8
CCN(Cc1noc(C)n1)C(=O)c1cn(-c2ccccc2)nn1 | 12.6
CCCN(CCC)S(=O)(=O)c1ccc(NC(=O)c2ccc3c(c2)OCO3)cc1 | -64.8
CC1(C)Cc2ccccc2CN1C(=O)c1cn(CC2CCCNC2)nn1 (stereo not given) | 2.1
Cc1ccc(OC2(C(=O)NCCNc3cccnc3)CCNCC2)cc1 | -10.6
Cn1nccc1CN1CC[C@@H]2OCCN(C(=O)c3cccnc3)[C@@H]2C1 | 4.4
SMILES | Tgondii IFNg
CN(C)C(=O)N1C[C@@H]2OCCN(CCN3CCCC3)[C@H]2C1 | 5.5
Cc1ccc(NC(=O)C(=O)NCCc2csc(-c3cccc(F)c3)n2)cc1 | 53.4
O=C(O)c1cccc(CC2CCN(C(=O)Cc3cccnc3)CC2)c1 | -50.9
O=C(NCCCc1ccccc1)c1nc(Nc2ccc(F)cc2)c2ccccc2n1 | -45.1
O=C(c1cc(F)ccc1F)C1CCCN(Cc2cccc(C(F)(F)F)c2)C1 (stereo not given) | -26.4
O=C(O)CCCN(c1ccccc1C(=O)O)S(=O)(=O)/C=C/c1ccccc1 | 1.7
Cc1cccc(-c2nc(Cn3c(=O)c4cccnc4n(-c4ccccc4)c3=O)c(C)o2)c1 | -13.0
Cc1ccc2c(c1)C1(CC2)CCN(c2nncs2)CC1 | 18.6
O=C(Nc1nccs1)c1cccc(CN2CCCCC2c2cccnc2)c1 (stereo not given) | 1.7
CC(=O)N1CCC2(CCOCC2NC(=O)c2ccccc2)CC1 (stereo not given) | -93.3*
CNc1cc(C(=O)N2CCCC2c2nc(-c3ccccc3)no2)ccn1 (stereo not given) | 19.4
COc1ccc(-c2nc(C)c(-c3ccc(SCc4c(F)cccc4Cl)nn3)s2)cc1 | 0.9
CCN1c2cc(Cl)ccc2C(=O)NC12CCN(C(=O)Nc1ccc(OC)cc1)CC2 | 285.0
Cc1cccc(-c2nc(Cn3nnc(C(=O)NCc4cccc(Cl)c4)c3C)c(C)o2)c1 | -96.9*
CCc1ccc(Nc2nc(C(=O)NC)nc3ccccc23)cc1 | -5.7
COc1cc2c(cc1OC)CN(CC(=O)Nc1cc(C)cc3cccnc13)CC2 | 18.7
CCN(Cc1cc(Cl)ccc1OC)C(=O)C1(c2ccccc2)CC1 | 40.0
Cc1c(-c2ccc(Cl)cc2)n[nH]c1C(=O)N1CCC2(CN(C)C(=O)O2)C1 (stereo not given) | -44.7
COc1cc(CNc2ccc3[nH]c(=O)[nH]c3c2)ccc1OCc1ccccc1 | 162.5
CCN1CCCC1CN(Cc1cccs1)CC1CCOC1 (stereo not given) | -12.4
CCCCN(CC)CCCNC(=O)C1=C(C)C(=O)OC12CCN(S(=O)(=O)CC)CC2 | -5.8
COCC1CN(Cc2ccc(F)cc2)Cc2nn(CC3CC3)cc21 (stereo not given) | -9.4
CC1(C)CC(c2nccn2CC2CCN(C3CCCC3)CC2)CCO1 (stereo not given) | 8.6
CCCCc1ccc2nc(NC(=O)OC)[nH]c2c1 | -31.9
O=C(c1cccs1)N1C[C@@H]2OCCN(CCN3CCCC3)[C@H]2C1 | -44.1
SMILES | Tgondii IFNg
c1ccc(Oc2cccc3cccnc23)nc1 | 70.0
Cc1ccccc1-n1nc(C)c2c1NC(=O)CC2c1cc(C(C)C)no1 (stereo not given) | 5.8
CCC[C@@H](N[C@@H](C)C(=O)N1[C@@H](C(=O)O)C[C@@H]2CCCC[C@@H]21)C(=O)OCC | 20.0
COc1ccc(S(=O)(=O)Nc2ccc3c(c2)C(=O)N([C@@H](C)CO)C[C@@H](C)[C@@H](CN(C)C(=O)Nc2c(C)noc2C)OCCCC[C@H](C)O3)cc1 | -77.9*
O=C(CC(Sc1ccc(Cl)cc1)c1ccc(Cl)cc1)c1ccccc1 (stereo not given) | -111.9*
COc1ccc(N(CCc2ccccn2)C(=O)c2cnc(SC)nc2)cc1 | 10.2
CCN(CC)CCOc1ccc(/C(=C(\Cl)c2ccccc2)c2ccccc2)cc1 | -80.2*
CC(C)c1ccc(S(=O)(=O)NCC(c2cccnc2)c2c[nH]c3ccccc23)cc1 (stereo not given) | -40.8
O=C(c1cccc(CC2CCNCC2)c1)N1CCC(O)(Cn2ccnc2)CC1 | 8.5
O=C(NC(=S)SCc1ccccc1)c1ccc(C(F)(F)F)cc1 | -9.6
COc1ccccc1N1CCN(C(=O)c2cc3cccnc3n(Cc3ccccc3)c2=O)CC1 | 28.2
COc1cc([C@@H]2c3cc4c(cc3[C@H](O)[C@H]3COC(=O)[C@H]23)OCO4)cc(OC)c1OC | -76.2*!
Cc1n[nH]c(C)c1S(=O)(=O)NCc1ccc(S(=O)(=O)N2CCCC2)cc1 | 9.5
COc1ccc(-c2cc(C(=O)Nc3ccc(C)cc3-c3cc(C)[nH]n3)no2)cc1 | -78.1*
CCOC(=O)c1nc(N2CCCC(C)C2)c2ccccc2n1 (stereo not given) | -35.4
Cc1ccc2[nH]cc(CCN3CC(C(=O)NCCc4ccc(F)cc4)CC3=O)c2c1 (stereo not given) | 178.8
O=C(c1ccccc1)c1ccc2[nH]c(=S)[nH]c2c1 | -94.0*
O=C(NC1CCCCCC1)C1CC(=O)N(CCc2c[nH]c3ccc(Cl)cc23)C1 (stereo not given) | 47.7
COCCN1C(=O)CCc2cc(NS(=O)(=O)c3ccc(C)c(C)c3)ccc21 | 22.0
COc1ccccc1C(=O)Nc1cccc(-n2cnnc2)c1 | -7.8
CC[C@@H]1C(=O)N(C)c2cnc(Nc3ccc(C(=O)NC4CCC(N5CCN(CC6CC6)CC5)CC4)cc3OC)nc2N1C(C)C (stereo not given in full) | -68.3
Cc1oncc1C(=O)N1CC[C@H]2C[C@H](c3ccncn3)O[C@H]2C1 | 46.3
COc1ccc2[nH]c3c(c2c1)CN(C(=O)CC(C)n1nc(C)c(Cl)c1C)CC3 (stereo not given) | 49.7
Cc1cccc(Nc2nc(C(=O)Nc3cccc(C)c3C)nc3ccccc23)c1 | -40.3
CCOc1ccc(NC(=O)c2nc(Nc3ccc(C)cc3)c3ccccc3n2)cc1 | 70.7
